Where a name gives a salt, the structure may show the parent alone. ± gives the standard deviation of the averaged measurements.
Tests used:
Experiment in all cases: growth (OD600 after 10 h); higher = more growth (less inhibition)
[1] = tested on: E. coli TESEC Alr+ wild-type control; conditions: compound 0.1 mM; raw OD600 reference: median of DMSO wells 0.241, cell-free background 0.041
Procedure: (§1)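 TESEC Mtb Alr E. coli, or the Alr+ wild-type control, in 384-well plates with Prestwick library compounds at 0.1 mM and 1% DMSO, across arabinose induction levels of 1E3 to 1E7 nM. Growth is read as OD600 after 10 h at 37 °C in triplicate biological replicates.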

E. coli TESEC Mtb Alr [2] = conditions: compound 0.1 mM
Procedure: as §1

E. coli TESEC Mtb Asd = conditions: compound 0.1 mM
Procedure: (§2)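 TESEC E. coli strains in which the native enzyme is deleted and replaced by arabinose-inducible Mtb Asd, DapB, CysH or TrpD, each grown in its selective medium. Strains were screened against the Prestwick library at 0.1 mM and 1% DMSO in 384-well format at low and high arabinose induction. Growth is read as OD600 after 10 h in triplicate.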

E. coli TESEC Mtb DapB = conditions: compound 0.1 mM
Procedure: as §2

E. coli TESEC Mtb Alr [3] = conditions: compound 0.1 mM; remark: listed apart in the source
Procedure: (§3)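 TESEC Mtb Alr E. coli (ΔaraC ΔtolC ΔentC Δalr ΔdadX, arabinose-inducible Mtb Alr) or the Alr+ wild-type control strain, grown in defined M9-fructose medium without D-alanine in 96-well plates with Prestwick library compounds at 0.1 mM and 1% DMSO. Low Alr induction is 0.1 µM arabinose and high induction is 10 mM arabinose.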

[4] = tested on: E. coli TESEC Alr+ wild-type control; conditions: compound 0.1 mM; raw OD600 reference: median of DMSO wells 0.49, cell-free background 0.052
Procedure: as §3

[5] = arabinose 1000 nM, raw OD600 reference: median of DMSO wells 0.294, cell-free background 0.041
[6] = arabinose 10000 nM, raw OD600 reference: median of DMSO wells 0.264, cell-free background 0.041
[7] = arabinose 100000 nM, raw OD600 reference: median of DMSO wells 0.201, cell-free background 0.041
[8] = arabinose 1000000 nM, raw OD600 reference: median of DMSO wells 0.193, cell-free background 0.041
[9] = arabinose 10000000 nM, raw OD600 reference: median of DMSO wells 0.146, cell-free background 0.041
[10] = arabinose induction (level): High, raw OD600 reference: median of DMSO wells 0.331, cell-free background 0.041
[11] = arabinose induction (level): Low, raw OD600 reference: median of DMSO wells 0.417, cell-free background 0.041
[12] = arabinose induction (level): High, raw OD600 reference: median of DMSO wells […], cell-free background 0.041
[13] = arabinose induction (level): Low, raw OD600 reference: median of DMSO wells 0.227, cell-free background 0.041
[14] = arabinose 100 nM, raw OD600 reference: median of DMSO wells 0.413, cell-free background 0.052
[15] = arabinose 10000000 nM, raw OD600 reference: median of DMSO wells […], cell-free background 0.052

SMILES: CC[N+]1(C)CCCC(OC(=O)C(O)(c2ccccc2)c2ccccc2)C1 (stereo not given) [Pipenzolate bromide]
- growth [1]: 0.217 ± 0.0052
- growth (E. coli TESEC Mtb Alr [2]; [5]): 0.284 ± 0.014
- growth (E. coli TESEC Mtb Alr [2]; [6]): 0.258 ± 0.012
- growth (E. coli TESEC Mtb Alr [2]; [7]): 0.169 ± 0.0056
- growth (E. coli TESEC Mtb Alr [2]; [8]): 0.186 ± 0.0047
- growth (E. coli TESEC Mtb Alr [2]; [9]): 0.133 ± 0.0034
- growth (E. coli TESEC Mtb Asd; [10]): 0.299 ± 0.035
- growth (E. coli TESEC Mtb Asd; [11]): 0.469 ± 0.025
- growth (E. coli TESEC Mtb DapB; [12]): 0.234 ± 0.013
- growth (E. coli TESEC Mtb DapB; [13]): 0.263 ± 0.058
- growth (E. coli TESEC Mtb Alr [3]; [14]): 0.409 ± 0.023
- growth (E. coli TESEC Mtb Alr [3]; [15]): 0.348 ± 0.025

SMILES: C[N+]1(C)CCCC(OC(=O)C(O)(c2ccccc2)c2ccccc2)C1 (stereo not given) [Mepenzolate bromide]
- growth [1]: 0.235 ± 0.006
- growth (E. coli TESEC Mtb Alr [2]; [5]): 0.307 ± 0.016
- growth (E. coli TESEC Mtb Alr [2]; [6]): 0.258 ± 0.0015
- growth (E. coli TESEC Mtb Alr [2]; [7]): 0.203 ± 0.022
- growth (E. coli TESEC Mtb Alr [2]; [8]): 0.179 ± 0.0065
- growth (E. coli TESEC Mtb Alr [2]; [9]): 0.137 ± 0.0056
- growth (E. coli TESEC Mtb Asd; [10]): 0.307 ± 0.038
- growth (E. coli TESEC Mtb Asd; [11]): 0.461 ± 0.02
- growth (E. coli TESEC Mtb DapB; [12]): 0.188 ± 0.0063
- growth (E. coli TESEC Mtb DapB; [13]): 0.226 ± 0.009
- growth (E. coli TESEC Mtb Alr [3]; [14]): 0.405 ± 0.0053
- growth (E. coli TESEC Mtb Alr [3]; [15]): 0.345 ± 0.014

SMILES: COc1ccc(OC)c(C(O)C(C)N)c1 (stereo not given) [Methoxamine hydrochloride]
- growth [1]: 0.241 ± 0.0052
- growth (E. coli TESEC Mtb Alr [2]; [5]): 0.292 ± 0.0063
- growth (E. coli TESEC Mtb Alr [2]; [6]): 0.27 ± 0.005
- growth (E. coli TESEC Mtb Alr [2]; [7]): 0.212 ± 0.024
- growth (E. coli TESEC Mtb Alr [2]; [8]): 0.187 ± 0.003
- growth (E. coli TESEC Mtb Alr [2]; [9]): 0.148 ± 0.0068
- growth (E. coli TESEC Mtb Asd; [10]): 0.272 ± 0.074
- growth (E. coli TESEC Mtb Asd; [11]): 0.409 ± 0.021
- growth (E. coli TESEC Mtb DapB; [12]): 0.223 ± 0.033
- growth (E. coli TESEC Mtb DapB; [13]): 0.222 ± 0.028
- growth (E. coli TESEC Mtb Alr [3]; [14]): 0.413 ± 0.011
- growth (E. coli TESEC Mtb Alr [3]; [15]): 0.334 ± 0.023

SMILES: C#C[C@]1(O)CC[C@H]2[C@@H]3CCC4=CC(=O)CCC4=C3C=C[C@@]21CC [Gestrinone]
- growth [1]: 0.13 ± 0.0014
- growth (E. coli TESEC Mtb Alr [2]; [5]): 0.195 ± 0.02
- growth (E. coli TESEC Mtb Alr [2]; [6]): 0.18 ± 0.0068
- growth (E. coli TESEC Mtb Alr [2]; [7]): 0.173 ± 0.0028
- growth (E. coli TESEC Mtb Alr [2]; [8]): 0.105 ± 0.011
- growth (E. coli TESEC Mtb Alr [2]; [9]): 0.134 ± 0.0068
- growth (E. coli TESEC Mtb Asd; [10]): 0.216 ± 0.065
- growth (E. coli TESEC Mtb Asd; [11]): 0.253 ± 0.12
- growth (E. coli TESEC Mtb DapB; [12]): 0.179 ± 0.015
- growth (E. coli TESEC Mtb DapB; [13]): 0.212 ± 0.013
- growth (E. coli TESEC Mtb Alr [3]; [14]): 0.374 ± 0.0073
- growth (E. coli TESEC Mtb Alr [3]; [15]): 0.165 ± 0.03

SMILES: O[C@@H]1CCCC[C@H]1N1CCC(c2ccccc2)CC1 [L(-)-vesamicol hydrochloride]
- growth [1]: 0.216 ± 0.0031
- growth (E. coli TESEC Mtb Alr [2]; [5]): 0.281 ± 0.014
- growth (E. coli TESEC Mtb Alr [2]; [6]): 0.251 ± 0.0068
- growth (E. coli TESEC Mtb Alr [2]; [7]): 0.176 ± 0.012
- growth (E. coli TESEC Mtb Alr [2]; [8]): 0.182 ± 0.0074
- growth (E. coli TESEC Mtb Alr [2]; [9]): 0.141 ± 0.0046
- growth (E. coli TESEC Mtb Asd; [10]): 0.294 ± 0.048
- growth (E. coli TESEC Mtb Asd; [11]): 0.381 ± 0.016
- growth (E. coli TESEC Mtb DapB; [12]): 0.194 ± 0.018
- growth (E. coli TESEC Mtb DapB; [13]): 0.201 ± 0.015
- growth (E. coli TESEC Mtb Alr [3]; [14]): 0.414 ± 0.012
- growth (E. coli TESEC Mtb Alr [3]; [15]): 0.358 ± 0.0053

SMILES: CC(C)CC(N(C)C)C1(c2ccc(Cl)cc2)CCC1 (stereo not given) [Sibutramine HCl]
- growth [1]: 0.198 ± 0.0063
- growth (E. coli TESEC Mtb Alr [2]; [5]): 0.264 ± 0.0096
- growth (E. coli TESEC Mtb Alr [2]; [6]): 0.269 ± 0.0079
- growth (E. coli TESEC Mtb Alr [2]; [7]): 0.193 ± 0.032
- growth (E. coli TESEC Mtb Alr [2]; [8]): 0.131 ± 0.0058
- growth (E. coli TESEC Mtb Alr [2]; [9]): 0.137 ± 0.0051
- growth (E. coli TESEC Mtb Asd; [10]): 0.213 ± 0.043
- growth (E. coli TESEC Mtb Asd; [11]): 0.37 ± 0.098
- growth (E. coli TESEC Mtb DapB; [12]): 0.161 ± 0.014
- growth (E. coli TESEC Mtb DapB; [13]): 0.185 ± 0.012
- growth [4]: 0.602 ± 0.091
- growth (E. coli TESEC Mtb Alr [3]; [14]): 0.414 ± 0.0078
- growth (E. coli TESEC Mtb Alr [3]; [15]): 0.35 ± 0.014

SMILES: C[N+]12CCC(CC1)C(OC(=O)C(O)(c1ccccc1)c1ccccc1)C2 (stereo not given) [Clidinium bromide]
- growth [1]: 0.239 ± 0.0044
- growth (E. coli TESEC Mtb Alr [2]; [5]): 0.326 ± 0.011
- growth (E. coli TESEC Mtb Alr [2]; [6]): 0.273 ± 0.0033
- growth (E. coli TESEC Mtb Alr [2]; [7]): 0.175 ± 0.03
- growth (E. coli TESEC Mtb Alr [2]; [8]): 0.187 ± 0.01
- growth (E. coli TESEC Mtb Alr [2]; [9]): 0.132 ± 0.0086
- growth (E. coli TESEC Mtb Asd; [10]): 0.288 ± 0.035
- growth (E. coli TESEC Mtb Asd; [11]): 0.453 ± 0.034
- growth (E. coli TESEC Mtb DapB; [12]): 0.169 ± 0.01
- growth (E. coli TESEC Mtb DapB; [13]): 0.201 ± 0.0094
- growth (E. coli TESEC Mtb Alr [3]; [14]): 0.406 ± 0.015
- growth (E. coli TESEC Mtb Alr [3]; [15]): 0.353 ± 0.019

SMILES: NCCc1c[nH]c2ccc(O)cc12 [Serotonin hydrochloride]
- growth [1]: 0.231 ± 0.013
- growth (E. coli TESEC Mtb Alr [2]; [5]): 0.297 ± 0.011
- growth (E. coli TESEC Mtb Alr [2]; [6]): 0.269 ± 0.0069
- growth (E. coli TESEC Mtb Alr [2]; [7]): 0.198 ± 0.036
- growth (E. coli TESEC Mtb Alr [2]; [8]): 0.201 ± 0.0049
- growth (E. coli TESEC Mtb Alr [2]; [9]): 0.145 ± 0.0029
- growth (E. coli TESEC Mtb Asd; [10]): 0.361 ± 0.022
- growth (E. coli TESEC Mtb Asd; [11]): 0.405 ± 0.091
- growth (E. coli TESEC Mtb DapB; [12]): 0.209 ± 0.011
- growth (E. coli TESEC Mtb DapB; [13]): 0.237 ± 0.0078
- growth (E. coli TESEC Mtb Alr [3]; [14]): 0.407 ± 0.02
- growth (E. coli TESEC Mtb Alr [3]; [15]): 0.338 ± 0.054

SMILES: COc1ccc2c(c1)[C@]13CCCC[C@@H]1[C@H](C2)N(C)CC3 [Dextromethorphan hydrobromide monohydrate]
- growth [1]: 0.1976 ± 0.0013
- growth (E. coli TESEC Mtb Alr [2]; [5]): 0.25 ± 0.005
- growth (E. coli TESEC Mtb Alr [2]; [6]): 0.255 ± 0.0068
- growth (E. coli TESEC Mtb Alr [2]; [7]): 0.2 ± 0.027
- growth (E. coli TESEC Mtb Alr [2]; [8]): 0.154 ± 0.0044
- growth (E. coli TESEC Mtb Alr [2]; [9]): 0.142 ± 0.002
- growth (E. coli TESEC Mtb Asd; [10]): 0.168 ± 0.015
- growth (E. coli TESEC Mtb Asd; [11]): 0.29 ± 0.045
- growth (E. coli TESEC Mtb DapB; [12]): 0.17 ± 0.015
- growth (E. coli TESEC Mtb DapB; [13]): 0.232 ± 0.031
- growth [4]: 0.469 ± 0.03
- growth (E. coli TESEC Mtb Alr [3]; [14]): 0.42 ± 0.006
- growth (E. coli TESEC Mtb Alr [3]; [15]): 0.355 ± 0.015

Source: the supplement of paper PMC9262897, “Low-cost anti-mycobacterial drug discovery using engineered E. coli” (Nature Communications, 2022)
